Among the data in PubChem BioAssay (EPA / NIEHS) are outcome and AC50 values, retold here.

Active and inactive are the calls of the source. Rule for the calls: active = hit-call score of the fitted dose curve at least 0.9, where 1 is the maximum; inactive = score below 0.9.

Usually AC50 stands for the midpoint of the concentration-response curve, whichever way the signal moves.

Settings in all cases: mRNA level, 48 h; actives raise or lower the signal
Read-out in assay [1]: growth arrest and DNA damage 45 (GADD45B), GADD45B (gene 4616)
Description: LTEA_HepaRG_GADD45B: Life Technologies and Expression Analysis (LTEA) Assay for growth arrest and DNA damage 45 (GADD45B) using HepaRG (AID 2283461). The method, boiled down:
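Differentiated HepaRG cells, plated 48 h then switched to serum-free induction medium, were exposed 48 h in duplicate to eight half-log concentrations from 100 uM in 0.5% DMSO; mRNA quantified by qRT-PCR, normalized to ACTB/GAPDH/POLR2A, bidirectional fit versus DMSO.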

Read-out in assay [2]: ABC Transporter (ABCC3), ABCC3 (gene 8714)
Description: LTEA_HepaRG_ABCC3: Life Technologies and Expression Analysis (LTEA) Assay for ABC Transporter (ABCC3) using HepaRG (AID 2283462). The method, boiled down:
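HepaRG cells in serum-free induction medium were exposed for 48 h in duplicate to 8-point half-log concentrations topping at 100 uM in 0.5% DMSO. ABCC3 mRNA was measured by qRT-PCR normalized to ACTB, GAPDH and POLR2A, with bidirectional fitting versus DMSO.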

Read-out in assay [3]: ABC Transporter (ABCB11), ABCB11 (gene 8647)
Description: LTEA_HepaRG_ABCB11: Life Technologies and Expression Analysis (LTEA) Assay for ABC Transporter (ABCB11) using HepaRG (AID 2283463). The method, boiled down: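 HepaRG, 48 h exposure, 8-pt half-log CRC top 100 uM, 0.5% DMSO vehicle, duplicates. Readout: TaqMan qRT-PCR of ABCB11 mRNA, housekeeping-normalized (ACTB/GAPDH/POLR2A). Bidirectional fit vs DMSO baseline.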

Read-out in assay [4]: ABC Transporter (ABCC2), ABCC2 (gene 1244)
The assay is described as follows: LTEA_HepaRG_ABCC2: Life Technologies and Expression Analysis (LTEA) Assay for ABC Transporter (ABCC2) using HepaRG (AID 2283464). An outline of the steps: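 HepaRG cells were plated 48 h, switched to serum-free induction medium, then exposed in duplicate for 48 h to 8 concentrations (top 100 uM, half-log steps, 0.5% DMSO). ABCC2 mRNA was measured by qRT-PCR normalized to ACTB/GAPDH/POLR2A; bidirectional fitting versus DMSO.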

Read-out in assay [5]: Broad substrate specificity ATP-binding cassette transporter ABCG2 (Homo sapiens) (UniProt Q9UNQ0)
Description: LTEA_HepaRG_ABCG2: Life Technologies and Expression Analysis (LTEA) Assay for ABC Transporter (ABCG2) using HepaRG (AID 2283465). The method, boiled down: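 HepaRG, 48 h exposure, 8-pt half-log series from 100 uM, 0.5% DMSO vehicle, duplicates. Readout: ABCG2 transcript by qRT-PCR (Fluidigm array), housekeeping-normalized; bidirectional curve fit relative to DMSO baseline.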

Read-out in assay [6]: ATP-citrate lyase (ACLY), ACLY (gene 47)
Description: LTEA_HepaRG_ACLY: Life Technologies and Expression Analysis (LTEA) Assay for ATP-citrate lyase (ACLY) using HepaRG (AID 2283466). The method, boiled down:
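qRT-PCR readout of ACLY transcript after 48 h chemical treatment of HepaRG cells; expression normalized to three housekeeping genes. Eight-point half-log series, highest 100 uM, 0.5% DMSO vehicle. Gain or loss fitted against DMSO baseline.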

Read-out in assay [7]: Peroxisomal acyl-coenzyme A oxidase 1 (ACOX1) gene, ACOX1 (gene 51)
Description: LTEA_HepaRG_ACOX1: Life Technologies and Expression Analysis (LTEA) Assay for Peroxisomal acyl-coenzyme A oxidase 1 (ACOX1) gene using HepaRG (AID 2283467). An outline of the steps:
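HepaRG, 48 h chemical exposure, 8-pt half-log series from 100 uM top, 0.5% DMSO vehicle, duplicates. Readout: ACOX1 mRNA by Fluidigm qRT-PCR, housekeeping-normalized; bidirectional fit vs DMSO baseline.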

Read-out in assay [8]: Alkaline Phosphatase, Placental (ALPP) gene, ALPP (gene 250)
Description: LTEA_HepaRG_ALPP: Life Technologies and Expression Analysis (LTEA) Assay for Alkaline Phosphatase, Placental (ALPP) gene using HepaRG (AID 2283468). An outline of the steps:
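Differentiated human HepaRG cells were plated and cultured 48 h, then exposed in duplicate for 48 h in serum-free induction medium to eight half-log concentrations from 100 uM in 0.5% DMSO. ALPP mRNA was measured by TaqMan qRT-PCR, normalized to ACTB, GAPDH, POLR2A.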

Read-out in assay [9]: Bcl-2 (BAX) gene, BAX (gene 581)
The assay is described as follows: LTEA_HepaRG_BAX: Life Technologies and Expression Analysis (LTEA) Assay for Bcl-2 (BAX) gene using HepaRG (AID 2283470). An outline of the steps: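 Cells were thawed, plated for 48 h, moved to serum-free induction medium and dosed for 48 h (highest concentration 100 uM, half-log steps, 0.5% DMSO). Total RNA was then analysed for BAX expression by qRT-PCR.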

Read-out in assay [10]: adenosine kinase (ADK) gene, ADK (gene 132)
Description: LTEA_HepaRG_ADK: Life Technologies and Expression Analysis (LTEA) Assay for adenosine kinase (ADK) gene using HepaRG (AID 2283471). The method, boiled down:
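ADK expression quantified by qRT-PCR, normalised to three housekeeping genes, after 48 h exposure of HepaRG cells to eight concentrations (top 100 uM, half-log steps, duplicate, 0.5% DMSO). Up- or down-regulation fitted relative to vehicle.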

Read-out in assay [11]: Alpha-fetoprotein (AFP) gene, AFP (gene 174)
Description: LTEA_HepaRG_AFP: Life Technologies and Expression Analysis (LTEA) Assay for Alpha-fetoprotein (AFP) gene using HepaRG (AID 2283472). The method, boiled down: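 Chemicals were tested on differentiated HepaRG cells for 48 hours at eight concentrations up to 100 uM, with 0.5% DMSO as vehicle. AFP expression was then quantified by qRT-PCR and analyzed for gain or loss relative to DMSO.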

Read-out in another assay: BCL2L11 (gene 10018)
The assay is described as follows: LTEA_HepaRG_BCL2L11: Life Technologies and Expression Analysis (LTEA) Assay for Bcl-2 (BCL2L11) gene using HepaRG (AID 2283473). The method, boiled down: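 Differentiated human HepaRG cells in serum-free induction medium were exposed in duplicate for 48 h to eight concentrations (top 100 uM, half-log steps, 0.5% DMSO). BCL2L11 mRNA was quantified by TaqMan qRT-PCR, normalized to ACTB/GAPDH/POLR2A, bidirectional fit versus DMSO.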

Read-out in assay [12]: Apoptosis regulator Bcl-2 (Homo sapiens) (UniProt P10415)
The assay is described as follows: LTEA_HepaRG_BCL2: Life Technologies and Expression Analysis (LTEA) Assay for Bcl-2 gene using HepaRG (AID 2283475). The method, boiled down: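 Plated human HepaRG cells are exposed to test chemicals for 48 h across eight concentrations from 100 uM downward in half-log steps (0.5% DMSO). BCL2 expression is then measured by qRT-PCR with housekeeping normalisation and fitted bidirectionally against vehicle.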

Read-out in assay [13]: Bcl-2 (BID) gene, BID (gene 637)
Description: LTEA_HepaRG_BID: Life Technologies and Expression Analysis (LTEA) Assay for Bcl-2 (BID) gene using HepaRG (AID 2283476). An outline of the steps: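 Cells are plated, cultured 48 h, switched to serum-free induction medium, then dosed 48 h (100 uM top, half-log steps, 0.5% DMSO). RNA is isolated and BID expression read by qRT-PCR.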

Read-out in the next assay: Caspase-3 (Homo sapiens) (UniProt P42574)
Description: LTEA_HepaRG_CASP3: Life Technologies and Expression Analysis (LTEA) Assay for cysteine-aspartic acid protease (CASP3) using HepaRG (AID 2283477). An outline of the steps:
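Differentiated human HepaRG cells in serum-free induction medium were exposed 48 h to 8-point half-log concentrations from 100 uM (0.5% DMSO vehicle). CASP3 mRNA was measured by qRT-PCR, normalised to ACTB, GAPDH and POLR2A, with bidirectional fitting against DMSO.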

Read-out in assay [14]: Cytochrome P450 (CYP24A1), CYP24A1 (gene 1591)
The assay is described as follows: LTEA_HepaRG_CYP24A1: Life Technologies and Expression Analysis (LTEA) Assay for Cytochrome P450 (CYP24A1) using HepaRG (AID 2283478). The method, boiled down: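 Differentiated HepaRG cells, pre-cultured 48 h, were exposed in duplicate for 48 h in serum-free induction medium to 8 half-log concentrations (top 100 uM, 0.5% DMSO). CYP24A1 mRNA was quantified by TaqMan qRT-PCR, normalized to ACTB/GAPDH/POLR2A, fitted bidirectionally versus DMSO.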

Read-out in assay [15]: Cytochrome P450 (CYP1A2), CYP1A2 (gene 1544)
The assay is described as follows: LTEA_HepaRG_CYP1A2: Life Technologies and Expression Analysis (LTEA) Assay for Cytochrome P450 (CYP1A2) using HepaRG (AID 2283479). The method, boiled down: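 Differentiated human HepaRG cells in serum-free induction medium were exposed in duplicate for 48 h to 8-point half-log concentrations up to 100 uM in 0.5% DMSO. CYP1A2 mRNA measured by qRT-PCR, normalized to ACTB, GAPDH, POLR2A; bidirectional fit vs DMSO.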

Read-out in assay [16]: cysteine-aspartic acid protease (CASP8), CASP8 (gene 841)
Description: LTEA_HepaRG_CASP8: Life Technologies and Expression Analysis (LTEA) Assay for cysteine-aspartic acid protease (CASP8) using HepaRG (AID 2283480). An outline of the steps: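 qRT-PCR readout of CASP8 mRNA, normalized to three housekeeping genes, after 48 h chemical exposure of HepaRG cells; 8-point half-log series, top 100 uM, 0.5% DMSO vehicle. Bidirectional curve fitting against DMSO baseline.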

Read-out in assay [17]: Bcl-2 (BAD) gene, BAD (gene 572)
The assay is described as follows: LTEA_HepaRG_BAD: Life Technologies and Expression Analysis (LTEA) Assay for Bcl-2 (BAD) gene using HepaRG (AID 2283469). An outline of the steps:
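HepaRG, 48 h exposure, 8-pt half-log curve from 100 uM in 0.5% DMSO, duplicates. Readout: TaqMan qRT-PCR for BAD mRNA, housekeeping-normalised (ACTB/GAPDH/POLR2A); gain or loss fitted against DMSO baseline.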

Read-out in assay [18]: Apolipoprotein A-V (APOA5) gene, APOA5 (gene 116519)
Description: LTEA_HepaRG_APOA5: Life Technologies and Expression Analysis (LTEA) Assay for Apolipoprotein A-V (APOA5) gene using HepaRG (AID 2283474). The method, boiled down:
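Differentiated human HepaRG cells were exposed in duplicate for 48 h to eight half-log concentrations from 100 uM in 0.5% DMSO. APOA5 mRNA was quantified by TaqMan qRT-PCR, normalized to ACTB, GAPDH and POLR2A, and fitted bidirectionally against DMSO.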

Apoptosis regulator Bcl-2 (Homo sapiens), sequence (P10415 whole entry, looked up): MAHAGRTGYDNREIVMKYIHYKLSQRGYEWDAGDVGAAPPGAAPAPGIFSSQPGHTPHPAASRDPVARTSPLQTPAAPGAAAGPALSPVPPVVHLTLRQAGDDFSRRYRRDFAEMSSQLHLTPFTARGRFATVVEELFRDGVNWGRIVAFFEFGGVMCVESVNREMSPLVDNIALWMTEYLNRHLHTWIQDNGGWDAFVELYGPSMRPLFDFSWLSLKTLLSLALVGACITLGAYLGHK
Caspase-3 (Homo sapiens), sequence (P42574 whole entry, looked up): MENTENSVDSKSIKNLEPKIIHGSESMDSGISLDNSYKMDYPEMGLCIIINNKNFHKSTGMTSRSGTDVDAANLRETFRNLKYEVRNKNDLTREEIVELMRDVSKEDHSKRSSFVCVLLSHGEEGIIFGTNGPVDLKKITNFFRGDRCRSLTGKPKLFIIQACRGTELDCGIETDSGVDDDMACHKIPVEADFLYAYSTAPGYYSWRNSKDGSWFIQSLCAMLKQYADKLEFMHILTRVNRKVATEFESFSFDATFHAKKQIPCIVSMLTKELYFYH
Broad substrate specificity ATP-binding cassette transporter ABCG2 (Homo sapiens), sequence (Q9UNQ0 whole entry, looked up): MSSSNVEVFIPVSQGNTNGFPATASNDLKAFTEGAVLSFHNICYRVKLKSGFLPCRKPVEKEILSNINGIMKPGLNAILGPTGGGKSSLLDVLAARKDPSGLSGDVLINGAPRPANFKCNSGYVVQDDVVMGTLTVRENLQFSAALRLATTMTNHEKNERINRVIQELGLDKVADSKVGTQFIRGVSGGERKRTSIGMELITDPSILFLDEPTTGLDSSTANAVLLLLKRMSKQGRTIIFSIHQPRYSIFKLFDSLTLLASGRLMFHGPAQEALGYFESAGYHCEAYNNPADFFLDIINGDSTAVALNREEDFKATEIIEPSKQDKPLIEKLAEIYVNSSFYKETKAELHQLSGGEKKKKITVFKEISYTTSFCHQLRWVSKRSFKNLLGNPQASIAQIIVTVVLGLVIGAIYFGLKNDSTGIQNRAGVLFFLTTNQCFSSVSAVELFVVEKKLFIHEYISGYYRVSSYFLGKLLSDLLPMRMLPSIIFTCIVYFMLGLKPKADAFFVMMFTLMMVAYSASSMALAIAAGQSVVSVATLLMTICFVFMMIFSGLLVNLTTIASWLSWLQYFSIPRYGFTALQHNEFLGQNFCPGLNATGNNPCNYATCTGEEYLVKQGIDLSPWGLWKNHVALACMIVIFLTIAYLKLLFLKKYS

Take `COCc1nnc(-c2ccc[n+]([O-])c2)n1-c1c(Cl)c(Cl)cc2[nH]c(=O)c(=O)[nH]c12`: the call in assay [1], in assay [2], in [3], in assay [4], in assay [5] and in assay [6] was inactive. In addition, the result (in assay [7]; in assay [8]; in assay [9]; in [10]; in assay [11]; with BCL2L11 (gene 10018)) was inactive. Moreover, the result (in assay [12]; in [13]; in the assay with Caspase-3 (Homo sapiens); in assay [14]; in assay [15]; in assay [16]) was inactive.

On to `CCc1cccc(CC)c1N`, for which the outcome in [2], in [3], in assay [4], in assay [5], in assay [6] and in [7] was inactive. Besides, the outcome (in assay [8]; in [17]; in assay [9]; in assay [10]; in assay [11]; with BCL2L11 (gene 10018)) was inactive. Besides, the result (in assay [12]; in assay [13]; in the assay with Caspase-3 (Homo sapiens); in [14]; in assay [16]) was inactive. For the same compound, the AC50 in assay [15] is 50 µM (active).

Take `NNC(=O)c1ccncc1`: the compound was classed as inactive in [1], in [2], in assay [3], in assay [4], in [5] and in assay [6]. Besides, the compound was called inactive (in assay [7]; in assay [8]; in [9]; in assay [10]; in assay [11]; in the assay with BCL2L11 (gene 10018)). Further, the compound was classed as inactive (in assay [18]; in [12]; in assay [13]; in the assay with Caspase-3 (Homo sapiens); in [14]; in assay [15]). For the same compound, the call in [16] was inactive.

Turning to `CCCCCCOC(=O)CC(CC(=O)OCCCCCC)(OC(=O)CCC)C(=O)OCCCCCC`, the call in assay [1], in assay [2], in assay [3], in assay [5], in [6] and in assay [7] was inactive. Besides, the call (in [8]; in assay [9]; in assay [11]; with BCL2L11 (gene 10018); in [18]; in assay [12]) was inactive. Besides, the result (in assay [13]; in the assay with Caspase-3 (Homo sapiens); in assay [14]; in assay [15]; in [16]) was inactive.

Regarding `NC(=O)NN=Cc1ccc([N+](=O)[O-])o1`, the result in assay [1], in [2], in assay [3], in assay [5], in assay [6] and in assay [7] was inactive. In addition, the outcome (in [9]; in [10]; in [11]; in the assay with BCL2L11 (gene 10018); in assay [18]; in assay [12]) was inactive. The result (with Caspase-3 (Homo sapiens); in assay [16]) was inactive. For the same compound, the AC50 in [8] is 0.468 µM (active); in assay [13], 0.267 µM (active); in assay [14], 0.456 µM (active); in assay [15], 0.377 µM (active).

In the case of `O=c1[nH]cnc2c1ncn2[C@H]1CC[C@@H](CO)O1`, the compound was called inactive in [2], in [3], in assay [4], in assay [5], in assay [6] and in assay [7]. Besides, the call (in assay [8]; in assay [17]; in assay [9]; in [10]; in [11]; with BCL2L11 (gene 10018)) was inactive. Further, the call (in assay [18]; in assay [12]; in assay [13]; with Caspase-3 (Homo sapiens); in [14]; in assay [15]) was inactive. Besides, the outcome in assay [16] was inactive.
